{
  "source": "PubChem BioAssay AID652208",
  "about": "(Broad Institute, 2013)",
  "note": "Entries with a potency or affinity are not part of this list. Unmarked numbers belong to inactive results.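 The calls were made as follows: active = Loss of cell signal with fitted half-effect dose at or below twice the top valid tested dose; inconclusive = Poor fit, or flat fit from -70 to -30 percent; inactive = Half-effect above limit, rising signal, or flat within 30 percent.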",
  "data": [
    {"test": "viability loss in HEK293T cells – cell-based, cherry-picks, cytotoxicity control for HIV Vif inhibitor project, dose response (AID 652208);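 also: 0% = median neutral control wells and -100% = median staurosporine control wells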", "conditions": "CellTiter-Glo luminescence, 24 h; series mostly up to 26 µM; activity change, negative = cytotoxicity: at the top concentration", "units": {"activity change, negative = cytotoxicity": "%"}, "values": [
      {"smiles": "CCCCCCOC(=O)C(C#N)c1nc2ccccc2nc1N1CCOCC1", "note": "(stereo not drawn)", "activity change, negative = cytotoxicity": 8.63},
      {"smiles": "CCCn1c(=N)c(C(=O)NCc2ccc3c(c2)OCO3)cc2c(=O)n3cccc(C)c3nc21", "activity change, negative = cytotoxicity": -9.2},
      {"smiles": "O=C(C1COc2ccccc2O1)N1CCN(Cc2ccc3c(c2)OCO3)CC1", "note": "(stereo not drawn)", "activity change, negative = cytotoxicity": -3.74},
      {"smiles": "Oc1ccc(-c2nc(-c3ccc(O)c(O)c3)cs2)cc1", "activity change, negative = cytotoxicity": 1.6},
      {"smiles": "CC(C)OC(=O)c1cn(-c2ccccc2)nc1-c1ccc2c(c1)OCCO2", "activity change, negative = cytotoxicity": -1.1},
      {"smiles": "CN(C)C(=O)c1cc(Br)ccc1Cl", "activity change, negative = cytotoxicity": 10.3},
      {"smiles": "COc1cc(/C=C/C(=O)O)ccc1S(=O)(=O)N1CCCc2ccccc21", "activity change, negative = cytotoxicity": 3.17},
      {"smiles": "Cc1ccc(N(C)S(=O)(=O)c2ccc(-c3ccc(=O)[nH]n3)s2)cc1C", "activity change, negative = cytotoxicity": -19.2},
      {"smiles": "Cc1nnc2ccc(-c3ccc(NS(=O)(=O)c4ccc(Cl)s4)cc3)nn12", "activity change, negative = cytotoxicity": 10.5},
      {"smiles": "O=C(NCC1CC1)NC(=O)c1c(F)cccc1Cl", "activity change, negative = cytotoxicity": 2.39},
      {"smiles": "CCCCCCn1c(N(CC)CC)nc2c1c(=O)[nH]c(=O)n2C", "activity change, negative = cytotoxicity": -0.206},
      {"smiles": "COc1ccc(C(=O)c2sc3nc(C)cc(-c4cccs4)c3c2N)cc1OC", "activity change, negative = cytotoxicity": -23.2},
      {"smiles": "CCOc1ncccc1C(=O)OCc1ccccc1", "activity change, negative = cytotoxicity": -8.04},
      {"smiles": "COc1ccc(-c2nc(-c3ccccn3)nc(N3CCN(C)CC3)c2C#N)cc1", "activity change, negative = cytotoxicity": -3.84},
      {"smiles": "CC1CN(S(=O)(=O)c2cccc(C(=O)N3CCC(C(N)=O)CC3)c2)CC(C)O1", "note": "(stereo not drawn)", "activity change, negative = cytotoxicity": 5.09},
      {"smiles": "COc1cccc(CNc2ccc3c(c2)CCC3)c1", "activity change, negative = cytotoxicity": -9.75},
      {"smiles": "CCCn1c(=O)c(C(=O)Nc2ncccc2O)c(O)c2ccccc21", "activity change, negative = cytotoxicity": 4.21},
      {"smiles": "O=C(CCN1CCOCC1)Nc1ccc(Cl)cc1", "activity change, negative = cytotoxicity": 0.037},
      {"smiles": "O=C(CCCSc1nc2ccccc2c(=O)[nH]1)c1ccccc1", "activity change, negative = cytotoxicity": -0.796},
      {"smiles": "C[C@@H]1CN([C@H](C)CO)C(=O)CCCn2cc(nn2)CO[C@H]1CN(C)C(=O)c1ccccc1", "activity change, negative = cytotoxicity": 9.43},
      {"smiles": "O=C(O)c1ccc(-c2nc(-c3cccc(C(F)(F)F)c3)cs2)cc1", "activity change, negative = cytotoxicity": -7.98},
      {"smiles": "COc1cc(Nc2nc3ccccc3n3nnnc23)cc(OC)c1OC", "activity change, negative = cytotoxicity": -9.03},
      {"smiles": "COc1cc2[nH]c(=O)n(CCCC(=O)NC3CCCCC3)c(=O)c2cc1OC", "activity change, negative = cytotoxicity": -1.25},
      {"smiles": "Oc1[nH]c(=S)sc1/C=C1\\C(c2ccccc2)=Nc2ccccc21", "activity change, negative = cytotoxicity": 4.54},
      {"smiles": "CCn1c(CC(=O)Nc2ccccc2)nnc1SCC(=O)Nc1nnc(C)s1", "activity change, negative = cytotoxicity": 4.17},
      {"smiles": "COc1ccc(C(=O)NC2CC3CCCC(C2)N3Cc2ccccc2)cc1OC", "note": "(stereo not drawn)", "activity change, negative = cytotoxicity": 1.58},
      {"smiles": "CCOC(=O)c1nc(Nc2ccc(C(=O)OC)cc2)c2ccccc2n1", "activity change, negative = cytotoxicity": -17.9},
      {"smiles": "O=C(c1cc(-c2ccccc2O)on1)N1CCCCCC1", "activity change, negative = cytotoxicity": -3.85},
      {"smiles": "COc1ccccc1Nc1nnc(C)c(=O)[nH]1", "activity change, negative = cytotoxicity": -4.17},
      {"smiles": "COc1cccc(N2CCN(C(=O)c3ccc(CS(=O)c4ccc(C)cc4)o3)CC2)c1", "note": "(stereo not drawn)", "activity change, negative = cytotoxicity": -14.4},
      {"smiles": "O=C1c2ccccc2C(Nc2ccc(S(=O)(=O)N3CCOCC3)cc2)N1c1ccccn1", "note": "(stereo not drawn)", "activity change, negative = cytotoxicity": -4.6},
      {"smiles": "CN1CCc2c(sc(NC(=O)c3cc(Cl)sc3Cl)c2C(N)=O)C1", "activity change, negative = cytotoxicity": -10.7},
      {"smiles": "COc1ccccc1-c1cccc2nccn12", "activity change, negative = cytotoxicity": -5.37},
      {"smiles": "CCC(C)C(=O)Nn1c(C2CC2)nc2cc(OC)c(OC)cc2c1=O", "note": "(stereo not drawn)", "activity change, negative = cytotoxicity": -7.99},
      {"smiles": "Cc1c(NC(=O)c2cc3ccccc3oc2=O)c(=O)n(-c2ccccc2)n1C", "activity change, negative = cytotoxicity": 6.31},
      {"smiles": "Cc1cc(NS(=O)(=O)c2ccc(NC(=O)c3ccc(Cl)cc3Cl)cc2)no1", "activity change, negative = cytotoxicity": 0.157},
      {"smiles": "CCOC(=O)C1CCCN(C(=O)c2cc(S(=O)(=O)N(C)C)ccc2N2CCCC2)C1", "note": "(stereo not drawn)", "activity change, negative = cytotoxicity": -14.7},
      {"smiles": "CSc1ccc(CN(C)CC(=O)NCCc2ccccc2)cc1", "activity change, negative = cytotoxicity": 2.59}
    ]}
  ]
}
